The list is not random: actives were taken first. Their share in the collection is about 4.3%.
esBAF inh – inhibitors of esBAF chromatin remodeling in mouse ES cells. 350,000 compounds, 2% hits. Bmi1-luciferase knock-in reporter, 24 h; 100% = twice the neutral-well signal. reporter increase, % at 12.5 µM; in the data active means activation above about 40%;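 further: 0% = median of the plate's neutral control wells and 100% = double that signal; a rise in the Bmi1 reporter signal indicates esBAF inhibition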
MLL AF4-AF9 inh – blocks AF4 peptide binding to human AF9. inhibition, % at 10 µM. AID 651704. 350,000 compounds, 0.47% hits. P42568. AlphaScreen, biotin-AF4 peptide binding to FLAG-AF9;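 active means every replicate reaching a set inhibition limit, whatever the replicate mean, cut at about 25% in these data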;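 further: 0% = plate neutral control median and 100% = total signal loss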
SMARCA2 act – SMARCA2 function activation, primary screen; MG213 cells, MMTV-luciferase reporter, dexamethasone, overnight; activation, % at 9.1 µM; 370,000 compounds, 1% hits; in the data active means activation above about 7.8%;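 further: 0% = vehicle wells and 100% = reference activator wells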
MITF TRPM1 HTS – activators of MITF-driven TRPM1 promoter activity in SK-MEL-5 cells | SK-MEL-5 TRPM1-promoter luciferase, 24 h; % of positive control, neutral wells = 0 | activation, % at 12.5 µM | 300,000 compounds, 0.75% hits | AID 588334;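 active means mean activation of at least 80% with every replicate also reaching 80%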;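 further: 0% = neutral control wells and 100% = parthenolide positive control wells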
Wnt bcat act – activates Wnt/beta-catenin signaling in a reporter cell assay. activator, plate reader. activation, % at 9.35 µM. 300,000 compounds, 1.2% hits. AID 743398; in the data active means activation above about 30%, passing the limit was not always enough;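 further: 0% = neutral control wells and 100% = positive control wells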
FGF22 binding – FGF22 (human) thermal shift binding; Q9HCT0; recombinant FGF22 thermal shift, SYPRO orange fluorescence; percent of sucrose octasulfate shift, DMSO zero; activity (Tm shift, normalised), % at 9.99 µM; 340,000 compounds, 1.5% hits; AID 651658;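 active means mean Tm shift, scaled 0 neutral to 100 positive control, at about 1.3% or above, every replicate too, limit read from the data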
Target sequence (Q9HCT0 whole entry, looked up): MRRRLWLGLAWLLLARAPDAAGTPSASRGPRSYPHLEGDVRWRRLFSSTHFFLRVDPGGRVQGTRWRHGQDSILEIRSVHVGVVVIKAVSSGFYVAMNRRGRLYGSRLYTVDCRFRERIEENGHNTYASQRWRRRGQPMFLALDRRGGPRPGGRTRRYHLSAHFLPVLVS
* hit, by the source's call; ? = inconclusive; · = not tested or not shown.

SMILES	esBAF inh	MLL AF4-AF9 inh	SMARCA2 act	MITF TRPM1 HTS	Wnt bcat act	FGF22 binding
CCOc1ccc2nc(SC(C)C(N)=O)[nH]c2c1 (stereo unspecified)	6	·	7.9*	·	·	·
COc1cccc(-c2nnc(SCC(=O)N(C(C)C)C(C)C)o2)c1	13	·	-2	24	50*	·
c1ccc2c(c1)nc(N1CCCCCC1)c1nncn12	3	3	2	·	·	0
C[C@@H]1CN([C@@H](C)CO)C(=O)c2cc(C3=CCCCC3)cnc2O[C@H]1CN(C)Cc1ccccc1C(=O)O	0	-5	·	·	·	0
O=C(/C=C/c1cccs1)Nc1scc(-c2ccccc2)c1C(=O)O	·	27*	2	26	2	·
CO[C@@H]1CN(C)C(=O)c2ccc(NC(=O)CC(F)(F)F)cc2OC[C@H](C)NC[C@H]1C	·	-16	·	·	·	·
CC(=O)Nc1ccc(SCc2ncc(-c3ccccc3)o2)cc1	55*	5	4	76	9	0
COc1cc(NC(=O)C2CCCN(S(=O)(=O)c3ccc(Br)s3)C2)cc(OC)c1 (stereo unspecified)	·	·	-4	·	·	·
COc1ccc(/C=C/C(=O)Nc2ccc(S(=O)(=O)Nc3onc(C)c3C)cc2)cc1OC	·	-4	-3	9	0	0
COc1ccc(-c2nc(CN3CCN(c4ncnc5ccccc45)CC3)c(C)o2)c(OC)c1	·	4	-7	-29	-7	44*
CCOC(=O)c1c(C)[nH]c(N=Nc2cccc(C)c2)c1C	79*	·	-1	103*	·	·
CC(=O)c1cc(-c2ccccc2)n(CCC(=O)NC2CCCCC2)c1C	·	·	-2	9	-1	·
CCCNC(=O)Nc1ccc2c(c1)C(=O)N(C)C[C@H](OC)[C@@H](C)CN(CC1CCCC1)[C@H](C)CO2	4	·	·	·	·	·
COc1ccc(N2C(N)=C(C#N)C(c3cccnc3)C3=C2CC(C)(C)CC3=O)cc1 (stereo unspecified)	-8	·	0	·	-2	·
COC(=O)C[C@H]1CC[C@H]2[C@@H](COC[C@@H](O)CN2C(=O)Nc2cccc(F)c2)O1	50*	0	·	·	·	0
COc1ccc(OC)c(NC(=O)c2cc3ccccc3cc2OC)c1	13	0	2	29	3	0
CCC(=O)N1C[C@@H](C)[C@@H](OC)CN(C)C(=O)c2cc(NC(=O)NC3CCCC3)ccc2OC[C@H]1C	·	-2	·	·	·	·
COc1cccc(Nc2ncnc3sc(C)cc23)c1	66*	1	4	55	10	0
CCOC(=O)c1ccc(NC(=S)NC(=O)C2CCCC2)cc1	5	-1	0	-4	-2	0
Cc1ccc(OCCn2cnc3ccccc3c2=O)c([N+](=O)[O-])c1	92*	1	1	61	41*	0
Cc1ccccc1CN1CCCCC(NC(=O)c2ccc(Br)cc2)C1=O (stereo unspecified)	·	·	-4	·	·	·
O=C(NCCN1CCOCC1)c1cc(-c2ccccc2)on1	19	·	-2	7	47*	·
Cc1cc(O)c(N)c(C)c1Cl	·	3	-3	-6	·	43*
OCCN(Cc1ccccc1)Cc1ncccc1O	4	-45	-1	-16	-2	43*
Oc1sc(C=Nc2ccc(F)cc2)c2ccccc12	28	·	2	29	42*	·
SMILES	esBAF inh	MLL AF4-AF9 inh	SMARCA2 act	MITF TRPM1 HTS	Wnt bcat act	FGF22 binding
COc1ccc(C(=O)NCc2nnc(SCC(=O)N3CCC(C)CC3)o2)cc1	·	-1	0	-17	-6	44*
COc1ccc(NC(=O)C/C(C)=N/NC(=O)c2cnccn2)cc1	·	-2	4	20	3	0
COc1ccc(-c2ccc3c(c2)[C@H]2[C@H](CCN2S(=O)(=O)c2ccccc2F)[C@H](CO)N3C)cc1	0	0	·	·	·	0
O=C(C[C@H]1C=C[C@H](NC(=O)c2cccnc2)[C@H](CO)O1)NCCN1CCCCC1	-8	·	·	·	·	·
Cc1[nH]c2ccc(F)cc2c1CCN(Cc1ccco1)C(=S)NC(C)(C)C	·	7	-4	8	-2	43*
O=c1c2c3c(sc2nc2n1CCCC2)CCCCC3	·	·	-1	39	·	·
C[C@H]1CCCCO[C@H](CN(C)C(=O)Nc2ccc(F)cc2)[C@@H](C)CN([C@@H](C)CO)C(=O)c2cc(NC(=O)C3CCCCC3)ccc2O1	-3	1	·	·	·	-1
Oc1ccc(CN2CCN(Cc3ccccc3)CC2)c2cccnc12	6	·	5	·	6	·
COc1cccc(NC(=O)CC(=O)c2ccccc2)c1	?	-11	3	80	33*	0
C/C=C/c1ccc2c(c1)O[C@H](CN(C)C(=O)COC)[C@H](C)CN([C@H](C)CO)S2(=O)=O	4	-6	·	·	·	0
CSCc1ccc(C(=O)OCc2nc3ccccc3s2)o1	·	6	5	6	3	43*
CN(C[C@@H]1N[C@H](CO)[C@@H]1c1ccc(-c2ccccc2)cc1)C(=O)C1CCC1	·	2	·	·	·	·
Cc1ccc(N2CCN(C(=O)c3cc(COc4c(C)cccc4C)on3)CC2)c(C)c1	0	-3	-1	5	1	0
O=C(NC1CCCC1)N1CC(=O)N2[C@H](CO)[C@H](c3ccc(C4=CCCC4)cc3)[C@@H]2C1	·	0	·	·	·	·
CC=Cc1ccc2n(c1=O)C[C@H]1[C@H](CO)[C@@H](C(=O)NCc3ccccn3)N(CC3CC3)[C@@H]21 (mixture of isomers)	2	-5	·	·	·	0
CN(C)c1nc(NCc2ccccc2)nc(SCC(=O)Nc2ccc(Cl)c(Cl)c2)n1	-2	·	6	-11	·	·
C[C@H](CO)N1C[C@H](C)[C@@H](CN(C)Cc2ccc3c(c2)OCO3)Oc2ccc(NC(=O)Nc3ccc4c(c3)OCO4)cc2C1=O	2	11	·	·	·	0
CCOCCCNCc1cn(-c2ccc(F)cc2F)nc1-c1ccccc1C	-6	2	-4	-7	-1	43*
CNC[C@@H]1OCCCC[C@H](C)Oc2ccc(NC(=O)Nc3ccc(F)cc3)cc2C(=O)N([C@@H](C)CO)C[C@H]1C	-3	0	·	·	·	-1
COc1cc(OC)cc(C(=O)Oc2c(CN3CCOCC3)cc(Cl)c3cccnc23)c1	0	8	-2	0	-1	41
C[C@@H]1CN([C@H](C)CO)C(=O)c2cc(C#CC3CCCCC3)cnc2O[C@@H]1CN(C)S(=O)(=O)c1ccccc1	-2	0	·	·	·	-1
CC(C)CCNC(=O)NC(=O)COC(=O)CCN=C1NS(=O)(=O)c2ccccc21	-4	-6	-6	6	0	44*
CCCC(=O)Nc1ccc2c(c1)C(=O)N(C)[C@H]1CC[C@@H](CC(=O)NCCN3CCCCC3)O[C@H]1CO2	2	-1	·	·	·	0
O=C(C[C@@H]1C=C[C@H](NC(=O)c2ccncc2)[C@H](CO)O1)Nc1ccccc1	·	-5	·	·	·	·
Cc1ccc(S(=O)(=O)N2CCN(Cc3ccsc3)CC2)cc1	·	-6	-2	-2	-10	43*
O=C(CCl)Nc1cn(-c2ccccc2)nc1-c1ccccc1	8	1	-1	-73	11	43*
O=C(Nc1cccc(Cl)c1)c1csc([C@H]2C[C@H](O)[C@@H](CO)O2)n1	65*	1	4	·	?	0

Screening data: PubChem BioAssay, several laboratories
